Results on five compounds are retold here after PubChem BioAssay.

Results filed as inconclusive are left out. Activity calls are given as the source filed them.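 Rule for the calls, unless noted: active = binding below the plate cutoff, the plate median minus 3 SD, with a reading above zero; inconclusive = below the plate cutoff but reading exactly zero; inactive = the rest.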

Experiment [1] can be described thus: rapamycin-like changes in RPL19A-GFP expression – cell-based, S. cerevisiae, multiplex flow cytometry, primary screen (AID 1862; in the data active = percent of DMSO control GFP below about 86%;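 note: lower values mimic rapamycin by blocking the RPL19A rise seen in DMSO cells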). The settings on record: S. cerevisiae RPL19A-GFP strain, flow cytometry fluorescence, 3 h; at 10 µM; stronger effect = lower value. (In flow cytometry, cells or beads pass a laser one at a time.)
A short description of experiment [2]: TOR pathway GLN3 branch reporter MEP2-GFP changes – S. cerevisiae, multiplex flow cytometry, primary screen (AID 1867;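 active = GFP response, as percent of the DMSO control, above the screen-wide mean plus 3 SD, about 139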;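 note: median GFP channel fluorescence of barcode-gated MEP2-GFP cells measured by flow cytometry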). The settings on record: S. cerevisiae MEP2-GFP strain, 3 h, at 10 µM, stronger effect = higher value, 100% means same as DMSO wells.
Experiment [3] can be described thus: TOR pathway RTG branch CIT2 reporter changes – S. cerevisiae, GFP fusion, multiplex flow cytometry, primary screen (AID 1870;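 active = percent response above a set limit, the screen-wide mean plus 3 SD, cut at about 130% in these data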;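 note: barcoded CIT2-GFP strain pooled with four other GFP strains with rapamycin as positive control; median GFP fluorescence per well over plate mean of DMSO wells so 100% = DMSO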). To be noted: S. cerevisiae CIT2-GFP expression, 3 h, at 10 µM, stronger effect = higher value.
Experiment [4] is described as follows: TOR pathway LAP4-GFP level changes – S. cerevisiae, multiplex flow cytometry, primary screen (AID 1873;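 active = GFP signal, as percent of the solvent control, above the screen mean plus 3 SD, about 149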). The settings on record: S. cerevisiae LAP4-GFP expression, 3 h, at 10 µM, stronger effect = higher value.
The nature of experiment [5]: yeast AGP1-GFP level changes, GLN3 branch – cell-based, multiplex flow cytometry, S. cerevisiae, primary screen (AID 1887;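 active = GFP signal above the screen-wide mean plus 3 SD, that is over about 124.5% of the solvent control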;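 note: AGP1-GFP fusion strain of S. cerevisiae within a five-strain barcoded multiplex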). The settings on record: 3 h, at 10 µM, stronger effect = higher value.
The nature of experiment [6]: reduced mouse 2C T cell binding to pMHC/ICAM-1 vesicles – MLPCN validation set, flow cytometry, LFA-1/ICAM-1 modulator project, pilot screen (AID 2523;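 active = response below a set limit, under 55% cells CD8-positive and vesicle-bound, and CD8 cells' 90th-percentile brightness under 279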;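 for vesicle binding response: mean PE anti-B7-1 fluorescence of CD8+ cells relative to row control; 100% = QL9-loaded vesicles with DMSO vehicle in the same plate row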). The settings on record: 2C mouse CD8+ T cells, at 7 µM, stronger effect = lower value; double positive events: measured here: CD8+/vesicle+ event percentage.
In experiment [7] the target is Integrin beta-1 (Homo sapiens) + Integrin alpha-4 (Homo sapiens) (UniProt P13612+P05556). Briefly: alpha4beta1 integrin LIBS antibody binding reduction – U937 cells, HUTS-21 mAb, flow cytometry, validation set, VLA-4 allosteric modulator project, pilot screen (AID 2674;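 active = inhibition above 50%, about 3 SD of the validation set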;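 note: antibody binding induced by the VLA-4 ligand LDV present at three times its Kd; 0% = LDV ligand with antibody and no compound and 100% = antibody without LDV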). To be noted: HUTS-21 LIBS mAb binding, at 6.7 µM, stronger effect = higher value, binding induced by LDV ligand.

The nature of experiment [8]: calorie-restriction mimetic ROS inhibitors, yeast – validation compound set, pilot screen (AID 2706;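 active = superoxide response below 65% of plate, a cut near 3 SD across the whole screen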;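 note: yeast exposed to compound for one week at 30 degrees C before staining; 100% = mean of all compound wells on the same plate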). The settings on record: S. cerevisiae aging, superoxide DHE fluorescence; at 10 µM, stronger effect = lower value.
In experiment [9] the target is Beta-adrenergic receptor kinase 1 (Homo sapiens) (UniProt P25098). The experiment in a line: GRK2 binders displacing RNA aptamer, biochemical, validation, human GRK2, bead flow cytometry (AID 488806;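 active = aptamer binding inhibition above 30%, about 3 SD of noise from non-fluorescent compounds; inactive = inhibition at or below 30%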). To be noted: bead-bound GRK2, FAM-aptamer displacement, at 10 µM, stronger effect = higher value.
The target in experiment [10] is AP-2 complex subunit beta (Homo sapiens) (UniProt P63010). Briefly: beta-arrestin/AP2 interaction blockers – biochemical, validation set, GST-AP2 beads, flow cytometry, pilot screen (AID 504541;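 active = inhibition above 54%, about 3 SD of non-fluorescent compounds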;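 note: AP2 carries R879A mutation and is captured from E. coli lysate; bead-bound FITC arrestin peptide fluorescence measuring arrestin peptide binding to AP2; 0% = DMSO wells and 100% = excess unlabeled arrestin peptide control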). The settings on record: FITC arrestin peptide, at 10 µM, stronger effect = higher value, AP2 beta2 appendage fragment, R879A mutant.
The nature of experiment [11]: cytosolic pH regulators acting via V-ATPase – S. cerevisiae, pHLuorin, HTS validation (AID 504600; in the data active = response above about 15%;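 note: plate controls were DMSO for no effect and reference compound for full effect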). To be noted: V-ATPase proton transport, at 10 µM, stronger effect = higher value.
In experiment [12] the test system is anti-desmoglein-3 scFv antibody binding to human DSG3. The experiment in a line: blockers of pathogenic pemphigus antibody–desmoglein-3 binding – biochemical, validation compound set, bead-based, flow cytometry, pilot screen (AID 588368).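 Note: signal is the median channel fluorescence of bead-bound GFP antibody.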 To be noted: Protein G beads, DSG3-Fc, scFv-GFP binding, at 10 µM, stronger effect = lower value.
Experiment [13] deals with ATP-binding cassette sub-family B member 6 (Homo sapiens) (UniProt Q9NP58). Briefly: blockers of ABCB6-driven porphyrin uptake – K562-ABCB6 cells, flow cytometry, validation set, pilot screen (AID 588550;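 active = inhibition above the screen-wide mean plus 3 SD, about 51%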;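 note: 0% = DMSO wells and 100% = benzethonium chloride 70 µM positive control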). The settings on record: K562-ABCB6 porphyrin accumulation, 1 h, at 10 µM, stronger effect = higher value.
Experiment [14] can be described thus: AML differentiation inducers, ER-HoxA9 marrow cells – cell-based, GFP/MAC1 double positive, flow cytometry, validation set, primary screen (AID 588685;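 active = differentiation response of at least 50%, scaled between solvent and reference control, from cells with both markers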;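 note: compound exposure lasts four days before antibody staining and flow analysis; 0% = DMSO wells and 100% = 5 µM fulvestrant positive control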). The settings on record: stronger effect = higher value, normalized: vehicle 0, fulvestrant 100.
The nature of experiment [15]: Nile Red efflux blockade in pump-expressing yeast – validation compound set, multiplex, phenotypic, pilot screen (AID 588506;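 active = efflux inhibition above 0.42, the validation set average plus 4 SD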;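 note: Nile Red retained in cells so higher fluorescence means more efflux inhibition; 0 = negative control wells and 1 = enniatin B 25 µM full block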). To be noted: S. cerevisiae pump-expressing triplex, Nile Red efflux flow cytometry; at 10 µM; stronger effect = higher value; the pumps come from Candida albicans.
Experiment [16] concerns the target Beta-2 adrenergic receptor (Homo sapiens) (UniProt P07550). The experiment in a line: agonist-induced loss of surface beta2AR – cell-based, FAP fluorogen, flow cytometry, validation set, pilot screen (AID 504459;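 active = percent response above 42, roughly 3 SD of non-fluorescent test compounds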;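 note: agonist-driven loss of surface beta2AR via internalization measured by FAP dye flow cytometry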). To be noted: Am2.2-beta2AR cells, at 10 µM, stronger effect = higher value.

Sequence of AP-2 complex subunit beta (Homo sapiens) (P63010 whole entry, looked up, the tested form may be a part, one chain of several): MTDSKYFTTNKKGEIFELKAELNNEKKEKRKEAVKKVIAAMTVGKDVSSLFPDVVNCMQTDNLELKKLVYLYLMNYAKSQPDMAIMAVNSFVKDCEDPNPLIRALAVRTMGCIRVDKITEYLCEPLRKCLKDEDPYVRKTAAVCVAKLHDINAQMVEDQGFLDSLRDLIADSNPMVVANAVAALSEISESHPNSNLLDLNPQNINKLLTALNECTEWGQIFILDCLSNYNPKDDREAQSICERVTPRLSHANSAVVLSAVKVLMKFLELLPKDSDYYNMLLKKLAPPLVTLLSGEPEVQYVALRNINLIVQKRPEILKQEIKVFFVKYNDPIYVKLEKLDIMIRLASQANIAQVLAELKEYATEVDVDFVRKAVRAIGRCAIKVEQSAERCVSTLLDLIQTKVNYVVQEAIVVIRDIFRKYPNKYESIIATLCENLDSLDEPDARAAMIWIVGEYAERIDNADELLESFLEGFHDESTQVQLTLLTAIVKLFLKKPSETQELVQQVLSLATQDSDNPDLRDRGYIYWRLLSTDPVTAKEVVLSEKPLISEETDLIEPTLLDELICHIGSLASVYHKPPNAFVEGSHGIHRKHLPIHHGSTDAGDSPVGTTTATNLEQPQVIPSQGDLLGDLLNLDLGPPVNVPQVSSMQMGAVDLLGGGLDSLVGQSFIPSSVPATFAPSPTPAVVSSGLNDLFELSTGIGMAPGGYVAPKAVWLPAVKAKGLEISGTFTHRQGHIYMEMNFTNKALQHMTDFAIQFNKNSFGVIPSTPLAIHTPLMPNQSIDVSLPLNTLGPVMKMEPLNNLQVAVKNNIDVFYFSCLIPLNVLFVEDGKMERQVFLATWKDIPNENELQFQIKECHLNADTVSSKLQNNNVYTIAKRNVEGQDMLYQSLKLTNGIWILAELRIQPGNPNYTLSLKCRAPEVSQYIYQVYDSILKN
Sequence of ATP-binding cassette sub-family B member 6 (Homo sapiens) (Q9NP58 whole entry, looked up): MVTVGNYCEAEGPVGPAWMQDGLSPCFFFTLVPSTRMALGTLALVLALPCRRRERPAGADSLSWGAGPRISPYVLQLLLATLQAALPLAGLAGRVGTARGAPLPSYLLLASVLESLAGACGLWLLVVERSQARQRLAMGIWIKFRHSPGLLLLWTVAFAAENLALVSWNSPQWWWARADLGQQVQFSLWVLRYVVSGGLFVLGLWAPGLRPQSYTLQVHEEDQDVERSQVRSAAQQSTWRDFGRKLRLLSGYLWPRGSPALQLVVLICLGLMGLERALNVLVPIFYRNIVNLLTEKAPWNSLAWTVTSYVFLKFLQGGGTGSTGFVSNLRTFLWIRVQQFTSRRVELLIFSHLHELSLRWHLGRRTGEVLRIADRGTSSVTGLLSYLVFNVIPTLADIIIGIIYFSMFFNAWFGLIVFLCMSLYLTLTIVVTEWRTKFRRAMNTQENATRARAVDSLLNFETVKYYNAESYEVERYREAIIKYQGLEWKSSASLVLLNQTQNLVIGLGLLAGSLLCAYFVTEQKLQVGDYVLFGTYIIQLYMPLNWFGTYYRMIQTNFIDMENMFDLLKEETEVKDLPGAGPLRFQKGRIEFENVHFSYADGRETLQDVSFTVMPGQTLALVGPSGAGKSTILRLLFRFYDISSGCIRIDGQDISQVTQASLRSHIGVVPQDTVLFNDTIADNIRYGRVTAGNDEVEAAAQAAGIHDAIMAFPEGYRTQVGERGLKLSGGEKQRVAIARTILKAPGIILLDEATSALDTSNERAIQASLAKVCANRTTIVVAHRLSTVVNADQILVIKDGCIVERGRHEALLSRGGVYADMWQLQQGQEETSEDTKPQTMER
Sequence of Beta-adrenergic receptor kinase 1 (Homo sapiens) (P25098 whole entry, looked up): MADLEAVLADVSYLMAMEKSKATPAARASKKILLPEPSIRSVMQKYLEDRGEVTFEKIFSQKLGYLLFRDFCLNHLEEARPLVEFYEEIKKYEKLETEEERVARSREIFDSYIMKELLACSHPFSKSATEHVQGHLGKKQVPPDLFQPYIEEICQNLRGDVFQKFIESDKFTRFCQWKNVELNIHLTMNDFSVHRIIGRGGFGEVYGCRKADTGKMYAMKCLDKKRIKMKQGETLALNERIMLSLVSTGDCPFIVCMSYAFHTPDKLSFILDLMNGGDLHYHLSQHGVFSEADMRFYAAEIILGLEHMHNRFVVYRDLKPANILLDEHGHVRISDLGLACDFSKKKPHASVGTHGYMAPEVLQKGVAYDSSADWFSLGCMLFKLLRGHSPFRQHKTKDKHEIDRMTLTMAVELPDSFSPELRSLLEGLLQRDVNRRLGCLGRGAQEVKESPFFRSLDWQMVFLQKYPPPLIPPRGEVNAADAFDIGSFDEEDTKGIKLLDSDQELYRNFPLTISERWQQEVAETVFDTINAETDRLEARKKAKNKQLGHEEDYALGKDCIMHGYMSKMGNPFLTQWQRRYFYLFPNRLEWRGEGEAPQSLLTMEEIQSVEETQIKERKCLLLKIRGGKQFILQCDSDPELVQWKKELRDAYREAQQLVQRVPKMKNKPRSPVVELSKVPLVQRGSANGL
Sequence of Integrin beta-1 (Homo sapiens) + Integrin alpha-4 (Homo sapiens) (P05556 whole entry, looked up): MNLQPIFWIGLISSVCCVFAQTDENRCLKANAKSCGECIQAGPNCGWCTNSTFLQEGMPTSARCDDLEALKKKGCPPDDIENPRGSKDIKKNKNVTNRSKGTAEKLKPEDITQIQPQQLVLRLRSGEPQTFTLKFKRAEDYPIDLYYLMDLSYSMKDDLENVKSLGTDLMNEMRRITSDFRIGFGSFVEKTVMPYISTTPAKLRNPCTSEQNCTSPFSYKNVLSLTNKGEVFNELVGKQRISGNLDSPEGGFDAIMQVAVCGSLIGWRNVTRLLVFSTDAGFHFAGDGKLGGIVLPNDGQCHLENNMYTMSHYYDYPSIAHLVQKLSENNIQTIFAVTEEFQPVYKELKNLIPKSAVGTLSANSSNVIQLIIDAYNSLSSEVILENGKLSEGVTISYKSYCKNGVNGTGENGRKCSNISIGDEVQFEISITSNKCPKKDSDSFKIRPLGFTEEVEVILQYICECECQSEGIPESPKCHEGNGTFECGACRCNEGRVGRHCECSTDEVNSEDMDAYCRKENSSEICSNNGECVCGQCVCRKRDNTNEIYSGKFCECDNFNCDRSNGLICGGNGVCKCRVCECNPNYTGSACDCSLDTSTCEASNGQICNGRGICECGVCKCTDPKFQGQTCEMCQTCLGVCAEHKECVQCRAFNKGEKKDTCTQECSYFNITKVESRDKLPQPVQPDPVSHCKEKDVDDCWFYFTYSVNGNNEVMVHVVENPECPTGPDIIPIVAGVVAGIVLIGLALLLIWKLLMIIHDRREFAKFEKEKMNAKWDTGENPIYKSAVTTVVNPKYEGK
Sequence of Integrin beta-1 (Homo sapiens) + Integrin alpha-4 (Homo sapiens) (P13612 whole entry, looked up): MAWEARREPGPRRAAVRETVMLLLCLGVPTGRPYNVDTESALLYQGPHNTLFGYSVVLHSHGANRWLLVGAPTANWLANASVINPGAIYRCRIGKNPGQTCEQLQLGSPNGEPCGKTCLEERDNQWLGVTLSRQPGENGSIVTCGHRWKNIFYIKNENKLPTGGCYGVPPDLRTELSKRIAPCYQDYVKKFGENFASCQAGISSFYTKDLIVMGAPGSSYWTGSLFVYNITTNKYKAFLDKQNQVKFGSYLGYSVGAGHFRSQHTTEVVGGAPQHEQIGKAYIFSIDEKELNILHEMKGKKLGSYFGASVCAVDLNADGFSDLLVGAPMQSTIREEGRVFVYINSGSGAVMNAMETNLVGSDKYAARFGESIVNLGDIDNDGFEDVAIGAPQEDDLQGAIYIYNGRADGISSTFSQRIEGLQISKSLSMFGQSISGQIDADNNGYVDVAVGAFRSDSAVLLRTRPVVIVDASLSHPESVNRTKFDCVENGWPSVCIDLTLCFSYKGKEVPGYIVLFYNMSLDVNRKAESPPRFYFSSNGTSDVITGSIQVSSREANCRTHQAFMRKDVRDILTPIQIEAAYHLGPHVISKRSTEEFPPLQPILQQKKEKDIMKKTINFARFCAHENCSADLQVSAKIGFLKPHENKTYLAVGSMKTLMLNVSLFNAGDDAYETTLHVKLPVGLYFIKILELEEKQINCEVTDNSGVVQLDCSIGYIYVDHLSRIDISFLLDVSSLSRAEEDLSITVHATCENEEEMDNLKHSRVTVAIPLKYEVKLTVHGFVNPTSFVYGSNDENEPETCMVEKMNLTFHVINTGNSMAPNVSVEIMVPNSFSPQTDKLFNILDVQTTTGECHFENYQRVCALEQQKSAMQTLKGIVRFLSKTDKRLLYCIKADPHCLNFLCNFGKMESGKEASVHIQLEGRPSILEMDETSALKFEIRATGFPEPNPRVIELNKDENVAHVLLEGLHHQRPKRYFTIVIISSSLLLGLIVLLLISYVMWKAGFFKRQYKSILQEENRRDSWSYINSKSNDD
Sequence of Beta-2 adrenergic receptor (Homo sapiens) (P07550 whole entry, looked up): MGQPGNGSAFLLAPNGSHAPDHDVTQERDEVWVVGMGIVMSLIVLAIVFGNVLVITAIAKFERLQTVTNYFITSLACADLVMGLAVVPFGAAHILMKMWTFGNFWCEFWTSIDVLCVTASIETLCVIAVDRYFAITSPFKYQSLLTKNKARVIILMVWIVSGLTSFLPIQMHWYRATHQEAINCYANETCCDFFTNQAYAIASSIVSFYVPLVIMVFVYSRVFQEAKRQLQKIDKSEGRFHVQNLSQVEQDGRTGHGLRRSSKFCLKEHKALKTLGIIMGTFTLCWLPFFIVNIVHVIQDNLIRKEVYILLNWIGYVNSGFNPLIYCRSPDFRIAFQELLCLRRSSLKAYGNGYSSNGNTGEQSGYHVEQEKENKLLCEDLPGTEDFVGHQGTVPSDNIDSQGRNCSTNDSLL

As for `COc1ccc(CCN(C)CCCC(C#N)(c2ccc(OC)c(OC)c2)C(C)C)cc1OC` (centres undefined), the percent of DMSO control GFP in experiment [1] was 105% (inactive). Besides, the GFP response vs DMSO is 104% (inactive) in experiment [2] and 95.4% (inactive) in experiment [4]. In addition, in experiment [3], the percent response of DMSO control was 98.8% (inactive). In [5], the GFP response, % of DMSO was 99.7% (inactive). This compound also displayed a double positive events in [6] of 63.8%. For the same compound, the vesicle binding response in experiment [6] was 183% (inactive). In addition, the inhibition in experiment [7] was 2.56% (inactive); in experiment [10] it was 53.9% (inactive); in experiment [13], 2% (inactive). Also, the superoxide response (% of plate) in experiment [8] is 101% (inactive). Besides, the aptamer binding inhibition in [9] was -1% (inactive). Further, the response in experiment [11] is 1.25% (inactive). In addition, the binding (% of control) in experiment [12] was 102% (inactive). In [14], the differentiation response is 24% (inactive).

With `Cc1nc(C(=O)Nc2ccccc2Cl)cc2c1[nH]c1ccccc12`, the percent of DMSO control GFP in experiment [1] was 99.6% (inactive). In addition, the GFP response vs DMSO in experiment [2] is 108% (inactive); in experiment [4], 100% (inactive). In experiment [3], the percent response of DMSO control was 106% (inactive). In addition, the GFP response, % of DMSO in experiment [5] is 98.2% (inactive). In addition, the double positive events in experiment [6] was found to be 53.9%. The vesicle binding response in experiment [6] is 172% (inactive). The inhibition was -1.17% (inactive) in [7], -0.33% (inactive) in [10] and 11% (inactive) in experiment [13]. The superoxide response (% of plate) in [8] was 111% (inactive). The aptamer binding inhibition in experiment [9] was 1% (inactive). Besides, the response in [11] was 2.14% (inactive). The binding (% of control) in [12] is 95.4% (inactive). In addition, in [15], the efflux inhibition (fraction of control) is 0.14 (inactive). In [14], the differentiation response was -9.89% (inactive).

In the case of `CCOc1ccc(CCn2c(-c3ccco3)nc3ccccc3c2=O)cc1OCC`, in experiment [1], the percent of DMSO control GFP was 100% (inactive). For the same compound, the figures for the GFP response vs DMSO in experiment [2] and in [4] were 106% (inactive) and 92.7% (inactive), respectively. The percent response of DMSO control in experiment [3] is 94.2% (inactive). Also, in experiment [5], the GFP response, % of DMSO was 92.6% (inactive). Also, the double positive events in experiment [6] is 62.6%. In experiment [6], the vesicle binding response is 258% (inactive). The inhibition in [7] was -18.1% (inactive); in experiment [10], 3.57% (inactive); in [13] it was 20% (inactive). Moreover, the aptamer binding inhibition in experiment [9] was 1% (inactive). Further, the response in experiment [16] is 2.8% (inactive); in experiment [11] it was -0.47% (inactive). The binding (% of control) in [12] was 91.2% (inactive). In addition, in experiment [15], the efflux inhibition (fraction of control) is 0.27 (inactive). Moreover, the differentiation response in experiment [14] was 0.24% (inactive).

For the compound `O=C(CCCN1CCC(O)(c2ccc(Cl)cc2)CC1)c1ccc(F)cc1`, in [1], the percent of DMSO control GFP was 101% (inactive). In addition, the GFP response vs DMSO in experiment [2] is 99.3% (inactive); in experiment [4], 86.8% (inactive). The percent response of DMSO control in experiment [3] was 91.9% (inactive). In experiment [5], the GFP response, % of DMSO was 93.7% (inactive). Also, in experiment [6], the double positive events is 62.6%. For the same compound, in experiment [6], the vesicle binding response was 48.6% (inactive). The figures for the inhibition in experiment [7], in experiment [10] and in experiment [13] were 9.92% (inactive), 13.3% (inactive) and 21% (inactive), respectively. Further, in [9], the aptamer binding inhibition is -3% (inactive). Moreover, the figures for the response in experiment [16] and in experiment [11] were -2.5% (inactive) and -1.24% (inactive), respectively. The binding (% of control) in [12] was 105% (inactive). Further, in experiment [15], the efflux inhibition (fraction of control) was 0.27 (inactive). In experiment [14], the differentiation response was 15.9% (inactive).

Consider `O=c1c(-c2ccc3c(c2)OCCO3)coc2cc(OC3OC(CO)C(O)C(O)C3O)ccc12` (centres undefined), for which the percent of DMSO control GFP in experiment [1] is 103% (inactive). For the same compound, the GFP response vs DMSO in experiment [2] was 101% (inactive); in experiment [4], 90.3% (inactive). In experiment [3], the percent response of DMSO control is 106% (inactive). In experiment [5], the GFP response, % of DMSO is 103% (inactive). The double positive events in experiment [6] was determined as 63.1%. For the same compound, the vesicle binding response in [6] was 127% (inactive). The inhibition was 1.62% (inactive) in [7], -2.44% (inactive) in [10] and 8% (inactive) in [13]. The superoxide response (% of plate) in experiment [8] was 93.4% (inactive). The aptamer binding inhibition in experiment [9] was 6% (inactive). Moreover, in experiment [11], the response was -2.72% (inactive). Further, the binding (% of control) in experiment [12] is 102% (inactive). Further, the efflux inhibition (fraction of control) in [15] is -0.28 (inactive). In addition, the differentiation response in [14] was -14.7% (inactive).

As a reminder, the inhibition is the change of the read-out against control, counted positive when it falls.
